Assay results taken from PubChem BioAssay (NCI).
The panel holds about 83,000 compounds, 20% with a hit somewhere; the sample as a whole holds those more often.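 Cell lines were cultured in 96-well plates, exposed to a single compound concentration, and assessed for percent growth 48 hours later.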 Unmarked numbers belong to inactive results. Calls of active or inactive are those of the source. How the source made its calls: active means growth percent below 10; inactive means the rest.

system: MCF7 breast; test: NCI-60 one-dose screen, 48 h (100 = growth as untreated, 0 = no growth, -100 = all killed); conditions: 10 µM unless noted

SMILES | growth
COc1ccc(C(c2cc(OC)c(OC)c(OC)c2)N2CCN(Cc3ccccc3)CC2)cc1 (stereo not given) | 47.7%
COc1ccc2nc(SCC(=O)Nc3ccccc3C)[nH]c2c1 | 90.7%
N/C(=N\c1nc2ccccc2s1)NC(=NC1CCCCC1)NC1CCCCC1 | -42.4% (active)
CSCCC(NC(=O)c1ccccc1)C(=O)N/N=C1\S/C(=C/c2ccc(Cl)cc2)C(=O)N1C (stereo not given) | 83.9%
S=c1[nH]c2cc(Cl)ccc2o1 | 105%
COc1ccc(-c2cc(C(=O)N3N=C(c4ccc(N)cc4)CC3c3ccccc3)c3ccccc3n2)cc1 (stereo not given) | 24.1%
Cn1c(=O)c2c(nc(NC3=NS(=O)(=O)c4ccccc43)n2Cc2ccccc2)n(C)c1=O | 88.7%
O=C(Nc1cccnc1Nc1ccc(Cl)cc1)c1cn(Cc2ccc(F)cc2)nn1 | 92.8%
Cc1c2cc[nH]c(=O)c2c(C)c2c1[nH]c1ccc(OC(=O)c3ccccc3)cc12 | 20.3%
N=C(N)c1ccc(-c2ccc(-c3ccc(Cl)cc3Cl)s2)cc1F | -65.8% (active)
COc1ccc2cc(Cn3cc[n+](Cc4ccc5ccccc5c4)c3)ccc2c1 | 40.9%
COC(=O)c1c2c(n3ccc(C)cc13)C(=O)c1ccccc1C2=O | 55.9%
CNC(=O)c1cc(Oc2ccc3nc(NC(=O)Nc4ccc(Cl)c(Cl)c4)sc3c2)ccn1 | 32.2%
Cc1c(Cl)cccc1C(=O)Nc1nc2c(s1)CN(C(=O)Nc1cccc(C(F)(F)F)c1)CC2 | 12.6%
Cc1c2cnccc2c(C)c2c1c1cc(C3OCCCO3)ccc1n2C | 0.909% (active)
CC(C)c1ccc(-n2c(=S)[nH]c3sc4c(c3c2=O)CCC(=O)C4)cc1 | 85.4%
O=C(Nc1cccc(NC(=O)C2CCCCC2)c1)c1ccccn1 | 86.4%
O=C1NC(=O)c2c1c1c3ccccc3[nH]c1c1oc3ccc(F)cc3c21 | 34%
CCOC(=O)c1ccc2c(c1)c1c(C)c3ccncc3c(C)c1n2C | 1.8% (active)
COc1ccc(-c2oc(=O)ccc2-c2cc(OC)c(OC)c(OC)c2)cc1O | 10.6%

SMILES | growth
COc1cc(Nc2c3ccc(Cl)cc3nc3ccc(OC)cc23)c2ncccc2c1 | 40.3%
O=C(CCCCCCN1CC(=O)N2[C@@H](C3CCCCC3)c3[nH]c4ccccc4c3C[C@H]2C1=O)NO | 51.6%
C=CCN=C(N)SCCCCCCSC(N)=NCC=C | 90.9%
O=C(/C=C\c1ccco1)/C=C/c1ccco1 | 101%
C#Cc1cccc(Nc2nc3ccc([N+](=O)[O-])cc3nc2Nc2cccc(C#C)c2)c1 | -12.6% (active)
COc1cc(/C=C2\CN(S(=O)(=O)c3ccc(C)cc3)C/C(=C\c3cc(CN4CCCCC4)c(O)c(OC)c3)C2=O)cc(CN2CCCCC2)c1O | -74.4% (active)
O=C1/C(=C/c2ccc(Br)cc2)COc2ccc(O)c(O)c21 | 4.13% (active)
O=C1CC2C=CCN2C=C1NC(=O)C1CCCCC1 (stereo not given) | 92.3%
CCN(CC)CCOc1nc2c3ccc(Cl)cc3nn2c2ccccc12 | 2.07% (active)
COc1ccc2c(O)c(/C=C3\N=Nc4ccccc43)oc2c1C[C@H]1CCNC[C@H]1F | 12.1%
CCCCCCC(=O)Nc1ncc(Cc2ccc(C)cc2)s1 | 24.7%
COc1ccc(C2C3=C(COC3=O)N(CCO)c3cc4c(cc32)OCCO4)cc1OC (stereo not given) | 15.9%
Nc1c(C(=O)Nc2ccccn2)sc2nc3c(cc12)C(O)CCC3 (stereo not given) | 13.2%
Cc1nc2sc(C(=O)Nc3ccc(Cl)cc3)c(N)c2cc1C(O)c1ccccc1 (stereo not given) | 21.1%
COc1ncc2cc1NS(=O)(=O)c1cccc(c1)C(=O)NCC1=CC=C(S1)c1ncnc3c1SC2=C3C | -12.5% (active)
CC(/C=C1\SC(=S)N(CC(=O)NC(Cc2c[nH]c3ccccc23)C(=O)O)C1=O)=C\c1ccccc1 (stereo not given) | 94.8%
C=C(C)[C@@H]1CC[C@]2(CO)CC[C@]3(C)[C@H](CC[C@@H]4[C@@]5(C)CCC(NCCc6ccc(O)cc6)C(C)(C)[C@@H]5CC[C@]43C)[C@@H]12 (stereo not given in full) | -77.9% (active)
Cn1cc(-c2nn3cc(-c4ccccc4)nc3s2)c2ccccc21 | 55.6%
C#CCOc1cccc(-c2ncc3cc(NC(=O)CCl)ccc3n2)c1 | -21.6% (active)
C#CC#CC#CC#CC#CC#CC#CC#CC[C@H]1OC[C@@H](COC(=O)O[C@@H](C(=O)O[C@H]2C[C@@]3(O)[C@@H](OC(=O)c4ccccc4)[C@@H]4[C@]5(OC(C)=O)CO[C@@H]5C[C@H](O)[C@@]4(C)C(=O)[C@H](OC(C)=O)C(=C2C)C3(C)C)[C@@H](NC(=O)c2ccccc2)c2ccccc2)O1 | 33.7%
